Hit rate of the full screen: of about 5,500 compounds, about 2,000 (36%) were called active. About 18% were inconclusive and are not listed. The list shows a part of the results. Values without a mark were called inactive. No stated cut-off is given here; in the data, active means normalized growth mostly below about 0.91 (no sharp cut-off); inconclusive means no clear call, values can overlap the other calls; inactive means mostly above about 0.92.
Test: chemical genetic growth profiling, strain panel (AID 1159580);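 further: tested at 20 µM; growth read once vehicle control cultures reached saturation at 30 °C; 1 = growth at the plate median or of vehicle wells; lower values mean less growth of the strain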
Conditions: growth OD

SMILES: O=C1c2ccccc2C(=O)c2c1ccc(O)c2O
- normalized growth (S. cerevisiae deletion strains, locus YJL187C, strain SWE1, hits give low values): 0.524 (active)
- normalized growth (S. cerevisiae deletion strains, locus YJR066W, strain TOR1, hits give low values): 0.565 (active)
- normalized growth (S. cerevisiae deletion strains, locus YKL009W, strain mrt4, hits give low values): 0.907
- normalized growth (S. cerevisiae deletion strains, locus YKL068W, hits give low values): 0.854 (active)
- normalized growth (S. cerevisiae deletion strains, locus YKL085W, strain MDH1 (second series), hits give low values): 0.868 (active)
- normalized growth (S. cerevisiae deletion strains, locus YKL085W, strain MDH1, hits give low values): 0.868 (active)
- normalized growth (S. cerevisiae deletion strains, locus YKL160W, strain elf1, hits give low values): 0.568 (active)
- normalized growth (S. cerevisiae deletion strains, locus YKL190W, strain CNB1, hits give low values): 0.286 (active)
- normalized growth (S. cerevisiae deletion strains, locus YKR001C, strain vps1, hits give low values): 0.26 (active)
- normalized growth (S. cerevisiae deletion strains, locus YKR026C, strain gcn3, hits give low values): 0.744 (active)
- normalized growth (S. cerevisiae deletion strains, locus YKR091W, strain srl3, hits give low values): 0.714 (active)
- normalized growth (S. cerevisiae deletion strains, locus YLL001W, strain dnm1, hits give low values): 0.492 (active)
- normalized growth (S. cerevisiae deletion strains, locus YLL026W, hits give low values): 0.576 (active)
- normalized growth (S. cerevisiae deletion strains, locus YLL041C, strain sdh2, hits give low values): 0.733 (active)
- normalized growth (S. cerevisiae deletion strains, locus YLR027C, strain aat2, hits give low values): 0.578 (active)
- normalized growth (S. cerevisiae deletion strains, locus YLR039C, strain RIC1, hits give low values): 0.149 (active)
- normalized growth (S. cerevisiae deletion strains, locus YLR058C, strain SHM2, hits give low values): 0.203 (active)
- normalized growth (S. cerevisiae deletion strains, locus YLR102C, strain apc9, hits give low values): 0.516 (active)
- normalized growth (S. cerevisiae deletion strains, locus YLR113W, strain HOG1, hits give low values): 0.56 (active)
- normalized growth (S. cerevisiae deletion strains, locus YLR221C, strain rsa3, hits give low values): 0.538 (active)
- normalized growth (S. cerevisiae deletion strains, locus YLR258W, strain gsy2, hits give low values): 0.58 (active)
- normalized growth (S. cerevisiae deletion strains, locus YLR262C, strain YPT6 (second series), hits give low values): 0.201 (active)
- normalized growth (S. cerevisiae deletion strains, locus YLR268W, strain sec22, hits give low values): 0.194 (active)
- normalized growth (S. cerevisiae deletion strains, locus YLR320W, strain mms22, hits give low values): 0.374 (active)
- normalized growth (S. cerevisiae deletion strains, locus YLR342W, strain FKS1, hits give low values): 0.453 (active)
- normalized growth (S. cerevisiae deletion strains, locus YLR357W, strain rsc2, hits give low values): 0.579 (active)
- normalized growth (S. cerevisiae deletion strains, locus YLR370C, strain arc18, hits give low values): 0.539 (active)
- normalized growth (S. cerevisiae deletion strains, locus YLR371W, strain rom2, hits give low values): 0.316 (active)
- normalized growth (S. cerevisiae deletion strains, locus YLR384C, strain iki3, hits give low values): 0.574 (active)
- normalized growth (S. cerevisiae deletion strains, locus YLR418C, strain cdc73, hits give low values): 0.225 (active)
- normalized growth (S. cerevisiae deletion strains, locus YML016C, strain PPZ1, hits give low values): 0.195 (active)
- normalized growth (S. cerevisiae deletion strains, locus YML032C, strain rad52, hits give low values): 0.487 (active)
- normalized growth (S. cerevisiae deletion strains, locus YML120C, strain ndi1, hits give low values): 0.602 (active)
- normalized growth (S. cerevisiae deletion strains, locus YML124C, strain tub3, hits give low values): 0.547 (active)
- normalized growth (S. cerevisiae deletion strains, locus YMR058W, strain fet3, hits give low values): 0.444 (active)
- normalized growth (S. cerevisiae deletion strains, locus YMR078C, strain ctf18, hits give low values): 0.455 (active)
- normalized growth (S. cerevisiae deletion strains, locus YMR125W, strain sto1, hits give low values): 0.773 (active)
- normalized growth (S. cerevisiae deletion strains, locus YMR129W, hits give low values): 0.69 (active)
- normalized growth (S. cerevisiae deletion strains, locus YMR205C, strain PFK2, hits give low values): 0.423 (active)
- normalized growth (S. cerevisiae deletion strains, locus YMR223W, strain ubp8, hits give low values): 0.408 (active)
- normalized growth (S. cerevisiae deletion strains, locus YMR231W, strain pep5, hits give low values): 0.641 (active)
- normalized growth (S. cerevisiae deletion strains, locus YMR263W, strain SAP30, hits give low values): 0.295 (active)
- normalized growth (S. cerevisiae deletion strains, locus YMR307W, strain GAS1, hits give low values): 0.167 (active)
- normalized growth (S. cerevisiae deletion strains, locus YNL067W, strain RPL9B, hits give low values): 0.324 (active)
- normalized growth (S. cerevisiae deletion strains, locus YNL071W, strain lat1, hits give low values): 0.386 (active)
- normalized growth (S. cerevisiae deletion strains, locus YNL128W, strain TEP1, hits give low values): 0.216 (active)
- normalized growth (S. cerevisiae deletion strains, locus YNL153C, strain GIM3, hits give low values): 0.28 (active)
- normalized growth (S. cerevisiae deletion strains, locus YNL183C, strain NPR1, hits give low values): 0.596 (active)
- normalized growth (S. cerevisiae deletion strains, locus YNL209W, strain ssb2, hits give low values): 0.265 (active)
- normalized growth (S. cerevisiae deletion strains, locus YNL233W, strain BNI4, hits give low values): 0.246 (active)
- normalized growth (S. cerevisiae deletion strains, locus YNL248C, strain rpa49, hits give low values): 0.458 (active)
- normalized growth (S. cerevisiae deletion strains, locus YNL250W, strain rad50, hits give low values): 0.895 (active)
- normalized growth (S. cerevisiae deletion strains, locus YNL271C, strain bni1, hits give low values): 0.828 (active)
- normalized growth (S. cerevisiae deletion strains, locus YNL298W, strain CLA4, hits give low values): 0.775 (active)
- normalized growth (S. cerevisiae deletion strains, locus YNL307C, strain MCK1, hits give low values): 0.188 (active)
- normalized growth (S. cerevisiae deletion strains, locus YNL322C, strain KRE1 (second series), hits give low values): 0.726 (active)
- normalized growth (S. cerevisiae deletion strains, locus YNR049C, strain mso1, hits give low values): 0.659 (active)
- normalized growth (S. cerevisiae deletion strains, locus YNR052C, strain pop2, hits give low values): 0.218 (active)
- normalized growth (S. cerevisiae deletion strains, locus YOL012C, strain htz1): 0.219
- normalized growth (S. cerevisiae deletion strains, locus YOL147C, strain pex11, hits give low values): 0.362 (active)
- normalized growth (S. cerevisiae deletion strains, locus YOR001W, strain rrp6, hits give low values): 0.608 (active)
- normalized growth (S. cerevisiae deletion strains, locus YOR061W, strain CKA2, hits give low values): 0.237 (active)
- normalized growth (S. cerevisiae deletion strains, locus YOR069W, strain VPS5, hits give low values): 0.314 (active)
- normalized growth (S. cerevisiae deletion strains, locus YOR070C, strain gyp1, hits give low values): 0.496 (active)
- normalized growth (S. cerevisiae deletion strains, locus YOR080W, strain dia2, hits give low values): 0.638 (active)
- normalized growth (S. cerevisiae deletion strains, locus YOR083W, strain WHI5, hits give low values): 0.475 (active)
- normalized growth (S. cerevisiae deletion strains, locus YOR106W, strain vam3, hits give low values): 0.302 (active)
- normalized growth (S. cerevisiae deletion strains, locus YOR136W, strain idh2, hits give low values): 0.433 (active)
- normalized growth (S. cerevisiae deletion strains, locus YOR144C, strain elg1, hits give low values): 0.561 (active)
- normalized growth (S. cerevisiae deletion strains, locus YOR184W, strain ser1, hits give low values): 0.209 (active)
- normalized growth (S. cerevisiae deletion strains, locus YOR231W, strain MKK1, hits give low values): 0.707 (active)
- normalized growth (S. cerevisiae deletion strains, locus YOR265W, strain rbl2, hits give low values): 0.503 (active)
- normalized growth (S. cerevisiae deletion strains, locus YOR270C, strain vph1, hits give low values): 0.278 (active)
- normalized growth (S. cerevisiae deletion strains, locus YOR290C, strain snf2, hits give low values): 0.41 (active)
- normalized growth (S. cerevisiae deletion strains, locus YOR316C, strain cot1, hits give low values): 0.474 (active)
- normalized growth (S. cerevisiae deletion strains, locus YPL051W, strain arl3, hits give low values): 0.295 (active)
- normalized growth (S. cerevisiae deletion strains, locus YPL078C, strain atp4, hits give low values): 0.471 (active)
- normalized growth (S. cerevisiae deletion strains, locus YPL106C, strain sse1, hits give low values): 0.502 (active)
- normalized growth (S. cerevisiae deletion strains, locus YPL240C, strain hsp82, hits give low values): 0.613 (active)
- normalized growth (S. cerevisiae deletion strains, locus YPL256C, strain CLN2, hits give low values): 0.749 (active)
- normalized growth (S. cerevisiae deletion strains, locus YPR119W, strain clb2, hits give low values): 0.558 (active)
- normalized growth (S. cerevisiae deletion strains, locus YPR141C, strain kar3, hits give low values): 0.854 (active)
- normalized growth (S. cerevisiae deletion strains, locus YPR163C, strain tif3, hits give low values): 0.214 (active)
- normalized growth (S. cerevisiae deletion strains, locus YPR167C, strain met16, hits give low values): 0.377 (active)
- normalized growth (S. cerevisiae deletion strains, strain wtn01, hits give low values): 0.295 (active)
- normalized growth (S. cerevisiae strains, strain wild type, hits give low values): 0.166 (active)

Reference: PubChem BioAssay AID1159580 (chemical genetic matrix, 2015)
